Measurements from the supplement of paper PMC6411743.
± gives the standard deviation of the averaged measurements. Of roughly 6,500 targets only a part is listed; those with the largest changes were picked by preference.

Compound: Nc1ncnc2c1ncn2[C@@H]1O[C@H](COP(=O)(O)OP(=O)(O)OP(=O)(O)O)[C@@H](O)[C@H]1O [adenosine triphosphate]
Assay: NP40-soluble protein abundance relative to vehicle (solubility fold change) (ratio); higher = more soluble protein in presence of ATP
Procedure, shortened: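 Crude Jurkat lysate, prepared by Dounce homogenisation, was exposed to eight concentrations from 0.1 to 10 mM for 10 min at room temperature and then 3 min at 37 °C. Solubilisation used 0.8% NP40 with benzonase for 60 min at 4 °C, followed by ultracentrifugation and TMT labelling of the supernatant for LC-MS/MS. After vsn normalisation of intensities, each value is the fold change against the detergent-processed vehicle within each replicate, across three independent experiments.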

Chain of UniProt Q8IY17 (Q8IY17 whole entry): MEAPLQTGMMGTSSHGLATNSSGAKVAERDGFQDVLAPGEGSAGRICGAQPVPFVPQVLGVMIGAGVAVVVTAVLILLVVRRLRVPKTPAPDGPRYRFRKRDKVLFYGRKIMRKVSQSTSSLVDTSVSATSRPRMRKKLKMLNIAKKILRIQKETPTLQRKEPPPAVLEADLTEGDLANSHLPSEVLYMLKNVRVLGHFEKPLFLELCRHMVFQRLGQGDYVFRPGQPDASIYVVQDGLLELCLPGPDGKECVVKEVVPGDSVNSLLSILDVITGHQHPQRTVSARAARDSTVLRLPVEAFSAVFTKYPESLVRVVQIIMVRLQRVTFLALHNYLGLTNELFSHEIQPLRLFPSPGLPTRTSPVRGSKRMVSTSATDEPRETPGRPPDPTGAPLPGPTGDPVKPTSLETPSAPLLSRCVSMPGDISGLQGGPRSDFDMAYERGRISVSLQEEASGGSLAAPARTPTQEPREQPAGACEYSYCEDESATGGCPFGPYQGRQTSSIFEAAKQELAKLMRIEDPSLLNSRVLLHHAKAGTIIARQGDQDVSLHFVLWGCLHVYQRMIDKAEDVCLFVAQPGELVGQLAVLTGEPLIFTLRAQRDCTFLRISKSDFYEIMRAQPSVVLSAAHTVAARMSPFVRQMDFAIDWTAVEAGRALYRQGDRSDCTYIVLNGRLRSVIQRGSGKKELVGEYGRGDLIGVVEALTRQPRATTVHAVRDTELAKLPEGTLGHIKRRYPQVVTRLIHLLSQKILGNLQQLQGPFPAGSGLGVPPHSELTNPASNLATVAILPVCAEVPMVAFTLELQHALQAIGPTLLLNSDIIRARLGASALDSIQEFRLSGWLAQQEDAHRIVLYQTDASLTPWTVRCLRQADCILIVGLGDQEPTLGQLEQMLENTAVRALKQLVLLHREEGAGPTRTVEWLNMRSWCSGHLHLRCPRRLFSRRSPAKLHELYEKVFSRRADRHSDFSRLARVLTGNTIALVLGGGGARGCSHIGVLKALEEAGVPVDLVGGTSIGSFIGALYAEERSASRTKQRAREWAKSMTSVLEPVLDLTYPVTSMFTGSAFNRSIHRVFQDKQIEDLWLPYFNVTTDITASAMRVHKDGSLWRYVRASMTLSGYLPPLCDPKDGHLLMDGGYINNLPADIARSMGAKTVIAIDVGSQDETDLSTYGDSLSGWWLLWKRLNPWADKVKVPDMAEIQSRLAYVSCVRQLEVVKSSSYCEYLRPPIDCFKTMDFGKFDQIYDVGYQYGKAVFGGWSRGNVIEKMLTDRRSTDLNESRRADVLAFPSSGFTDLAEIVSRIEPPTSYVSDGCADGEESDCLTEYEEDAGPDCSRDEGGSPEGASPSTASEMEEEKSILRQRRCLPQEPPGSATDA
Chain of UniProt Q16611 (Q16611 whole entry): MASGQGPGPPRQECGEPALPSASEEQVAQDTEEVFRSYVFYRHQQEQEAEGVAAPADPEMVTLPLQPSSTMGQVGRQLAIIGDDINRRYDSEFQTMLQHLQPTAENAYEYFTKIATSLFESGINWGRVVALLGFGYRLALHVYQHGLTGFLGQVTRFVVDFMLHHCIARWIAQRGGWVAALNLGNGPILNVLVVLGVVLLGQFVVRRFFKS
Chain of UniProt Q15819 (Q15819 whole entry): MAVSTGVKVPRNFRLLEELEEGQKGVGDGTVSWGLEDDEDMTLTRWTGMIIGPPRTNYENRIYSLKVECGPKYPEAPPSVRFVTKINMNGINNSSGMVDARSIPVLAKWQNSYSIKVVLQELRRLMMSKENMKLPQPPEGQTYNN
Chain of UniProt Q8IWE4 (Q8IWE4 whole entry): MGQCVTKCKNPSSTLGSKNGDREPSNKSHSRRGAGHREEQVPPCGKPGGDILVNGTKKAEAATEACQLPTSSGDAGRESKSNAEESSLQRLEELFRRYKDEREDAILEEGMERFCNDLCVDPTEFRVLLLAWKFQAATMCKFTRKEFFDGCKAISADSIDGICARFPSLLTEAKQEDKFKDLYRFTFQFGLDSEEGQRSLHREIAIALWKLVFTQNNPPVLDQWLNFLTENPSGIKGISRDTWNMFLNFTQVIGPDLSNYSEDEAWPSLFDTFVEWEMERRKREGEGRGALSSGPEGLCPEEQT
Chain of UniProt Q2T9J0 (Q2T9J0 whole entry): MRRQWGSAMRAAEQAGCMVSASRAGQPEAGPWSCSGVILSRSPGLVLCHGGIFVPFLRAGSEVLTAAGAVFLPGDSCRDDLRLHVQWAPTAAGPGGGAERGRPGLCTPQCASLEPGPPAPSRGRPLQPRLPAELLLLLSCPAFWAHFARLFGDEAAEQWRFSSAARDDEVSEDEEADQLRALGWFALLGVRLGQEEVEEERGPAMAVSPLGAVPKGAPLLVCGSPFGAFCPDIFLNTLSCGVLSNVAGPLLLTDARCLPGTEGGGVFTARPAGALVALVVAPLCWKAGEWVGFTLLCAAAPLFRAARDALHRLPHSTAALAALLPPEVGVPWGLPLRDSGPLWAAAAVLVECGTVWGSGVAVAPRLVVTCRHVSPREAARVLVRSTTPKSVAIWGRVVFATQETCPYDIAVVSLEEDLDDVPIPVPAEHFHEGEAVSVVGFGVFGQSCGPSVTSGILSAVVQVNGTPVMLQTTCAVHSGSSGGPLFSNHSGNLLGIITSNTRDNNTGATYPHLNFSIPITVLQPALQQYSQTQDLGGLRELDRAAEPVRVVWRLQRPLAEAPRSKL
Chain of UniProt Q7Z5K2 (Q7Z5K2 whole entry): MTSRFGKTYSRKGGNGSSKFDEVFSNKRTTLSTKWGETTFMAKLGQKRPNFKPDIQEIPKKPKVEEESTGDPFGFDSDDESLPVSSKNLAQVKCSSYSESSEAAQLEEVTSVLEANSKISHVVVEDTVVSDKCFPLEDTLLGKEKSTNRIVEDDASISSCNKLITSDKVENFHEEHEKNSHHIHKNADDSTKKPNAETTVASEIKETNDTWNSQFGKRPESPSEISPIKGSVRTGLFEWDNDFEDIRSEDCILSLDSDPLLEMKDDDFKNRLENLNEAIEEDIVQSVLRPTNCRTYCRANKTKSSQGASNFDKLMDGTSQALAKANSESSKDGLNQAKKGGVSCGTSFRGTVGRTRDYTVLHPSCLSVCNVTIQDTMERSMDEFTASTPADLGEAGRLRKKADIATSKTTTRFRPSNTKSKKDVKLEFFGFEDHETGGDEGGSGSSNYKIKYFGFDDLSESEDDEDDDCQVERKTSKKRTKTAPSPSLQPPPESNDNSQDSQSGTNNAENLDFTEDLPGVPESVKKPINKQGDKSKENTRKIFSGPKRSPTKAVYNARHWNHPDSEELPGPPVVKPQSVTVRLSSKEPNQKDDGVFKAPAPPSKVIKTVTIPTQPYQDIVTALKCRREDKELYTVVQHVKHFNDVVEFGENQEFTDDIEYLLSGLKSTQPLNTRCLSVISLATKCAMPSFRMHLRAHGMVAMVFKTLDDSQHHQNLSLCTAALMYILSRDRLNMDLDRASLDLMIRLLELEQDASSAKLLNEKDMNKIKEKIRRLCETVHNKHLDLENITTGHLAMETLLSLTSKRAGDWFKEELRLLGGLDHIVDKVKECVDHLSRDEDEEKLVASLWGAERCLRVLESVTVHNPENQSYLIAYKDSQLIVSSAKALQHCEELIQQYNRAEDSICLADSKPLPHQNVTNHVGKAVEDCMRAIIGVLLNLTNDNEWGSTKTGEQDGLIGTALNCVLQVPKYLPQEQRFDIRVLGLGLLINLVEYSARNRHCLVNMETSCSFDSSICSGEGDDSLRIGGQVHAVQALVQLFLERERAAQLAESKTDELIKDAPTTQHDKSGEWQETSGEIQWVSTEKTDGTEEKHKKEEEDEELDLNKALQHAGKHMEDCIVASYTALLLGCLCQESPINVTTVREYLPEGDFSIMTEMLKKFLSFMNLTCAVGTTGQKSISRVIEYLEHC
Chain of UniProt Q86U06 (Q86U06 whole entry, one chain of several): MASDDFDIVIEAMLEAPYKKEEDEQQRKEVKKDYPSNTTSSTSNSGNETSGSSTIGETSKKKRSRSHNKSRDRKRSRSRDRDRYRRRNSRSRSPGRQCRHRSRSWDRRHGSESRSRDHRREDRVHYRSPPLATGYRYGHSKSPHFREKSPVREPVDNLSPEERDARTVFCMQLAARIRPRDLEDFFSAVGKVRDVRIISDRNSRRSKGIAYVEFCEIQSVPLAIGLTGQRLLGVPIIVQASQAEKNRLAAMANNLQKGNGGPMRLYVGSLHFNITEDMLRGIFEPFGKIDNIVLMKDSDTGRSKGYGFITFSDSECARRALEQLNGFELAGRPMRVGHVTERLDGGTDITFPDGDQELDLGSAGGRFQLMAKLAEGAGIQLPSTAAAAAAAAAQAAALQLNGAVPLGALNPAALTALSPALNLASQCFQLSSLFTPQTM
Chain of UniProt Q13247 (Q13247 whole entry, looked up): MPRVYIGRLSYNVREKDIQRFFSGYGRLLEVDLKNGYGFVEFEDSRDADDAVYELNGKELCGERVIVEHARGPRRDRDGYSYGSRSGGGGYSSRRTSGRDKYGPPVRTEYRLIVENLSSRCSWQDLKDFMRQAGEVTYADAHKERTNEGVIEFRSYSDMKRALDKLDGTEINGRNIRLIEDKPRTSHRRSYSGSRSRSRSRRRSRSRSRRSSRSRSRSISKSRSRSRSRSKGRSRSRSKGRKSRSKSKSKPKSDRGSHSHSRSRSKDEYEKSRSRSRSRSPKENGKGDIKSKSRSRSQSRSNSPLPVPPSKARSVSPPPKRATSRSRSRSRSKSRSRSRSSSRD
Chain of UniProt Q86X83 (Q86X83 whole entry): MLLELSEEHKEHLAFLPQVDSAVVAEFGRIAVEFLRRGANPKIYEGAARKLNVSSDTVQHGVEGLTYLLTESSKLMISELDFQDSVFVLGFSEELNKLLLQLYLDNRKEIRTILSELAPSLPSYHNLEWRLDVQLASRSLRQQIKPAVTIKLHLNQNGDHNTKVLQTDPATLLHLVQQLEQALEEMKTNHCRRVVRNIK

Target	NP40-soluble protein abundance (concentration: 1mM)	NP40-soluble protein abundance (concentration: 2mM)	NP40-soluble protein abundance (concentration: 4mM)	NP40-soluble protein abundance (concentration: 6mM)	NP40-soluble protein abundance (concentration: 8mM)	NP40-soluble protein abundance (concentration: 10mM)
UniProt Q70Z53	0.931 ± 0.015	0.927 ± 0.028	0.919 ± 0.011	0.922 ± 0.066	0.933 ± 0.058	0.936 ± 0.013
UniProt Q86X83|Q86X83-2	1.01 ± 0.038	0.975 ± 0.011	0.963 ± 0.024	0.927 ± 0.022	0.956 ± 0.048	0.971 ± 0.021
UBE2V2 (UniProt Q15819)	0.932 ± 0.018	0.904 ± 0.027	0.9 ± 0.045	0.922 ± 0.032	0.885 ± 0.035	0.853 ± 0.028
LARP1 (UniProt Q6PKG0)	0.939 ± 0.062	0.988 ± 0.065	1.06 ± 0.059	1.2 ± 0.069	1.22 ± 0.043	1.33 ± 0.065
UniProt Q7Z5K2|Q7Z5K2-3	1.02 ± 0.011	0.995 ± 0.018	0.993 ± 0.011	1.01 ± 0.026	1.014 ± 0.0065	0.987 ± 0.029
UniProt Q8NI08-2	0.989 ± 0.064	1.03 ± 0.032	1.01 ± 0.016	1.02 ± 0.022	0.989 ± 0.039	0.993 ± 0.024
TYSND1 (UniProt Q2T9J0)	0.977 ± 0.047	0.983 ± 0.058	0.995 ± 0.042	0.947 ± 0.013	0.974 ± 0.032	0.96 ± 0.076
UniProt Q8IY17|Q8IY17-3|Q8IY17-4|Q8IY17-2	1.05 ± 0.056	1.05 ± 0.033	1.028 ± 0.0096	1.01 ± 0.051	1.04 ± 0.04	1.06 ± 0.036
DCUN1D3 (UniProt Q8IWE4)	0.923 ± 0.038	0.949 ± 0.049	0.998 ± 0.035	0.92 ± 0.034	0.931 ± 0.039	0.866 ± 0.11
UniProt Q16611|Q16611-2	1.01 ± 0.036	0.985 ± 0.023	1.02 ± 0.09	1.05 ± 0.045	0.997 ± 0.077	0.993 ± 0.087
UniProt Q86U06|Q86U06-2|Q86U06-4|Q86U06-5|G3XAP0	1.5 ± 0.41	1.53 ± 0.31	1.48 ± 0.33	1.76 ± 0.46	1.56 ± 0.41	1.46 ± 0.49
UniProt Q2KHT3|Q2KHT3-2	1.04 ± 0.045	0.967 ± 0.1	0.963 ± 0.11	0.999 ± 0.093	1.04 ± 0.15	1.02 ± 0.17
UniProt Q13247|Q13247-3	1.84 ± 0.25	1.98 ± 0.19	2 ± 0.21	2.28 ± 0.23	2.17 ± 0.17	2.15 ± 0.25
KBTBD2 (UniProt Q8IY47)	1.14 ± 0.13	1.11 ± 0.027	1.15 ± 0.07	1.05 ± 0.044	1.16 ± 0.13	1.08 ± 0.026
UniProt Q86UY6	1.39 ± 0.18	1.46 ± 0.14	1.56 ± 0.21	1.66 ± 0.26	1.69 ± 0.21	1.69 ± 0.15
